D1 agonist – agonists of human D1 dopamine receptor; activation, % at 2 µM; HEK293 T-REx D1 cells, calcium flux, agonist mode; AID 504660; 1% of 360,000 active; in the data active means activation above about 30%
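Agonism was scored from calcium flux recorded over 180 s (1 read/s) after pintool compound addition, following a 10-cycle baseline. Cells were inducible force-coupled HEK293 TREx D1, plated overnight at 30 C and loaded with no-wash calcium dye.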
D3 ag – D3 dopamine receptor (human) agonism. max activation, %. 0.58% of 410,000 active. D3R DiscoveRx beta-arrestin cells, luminescence, 90 min. P35462; in the data active means max activation above about 30%
Target sequence (P35462 whole entry, looked up): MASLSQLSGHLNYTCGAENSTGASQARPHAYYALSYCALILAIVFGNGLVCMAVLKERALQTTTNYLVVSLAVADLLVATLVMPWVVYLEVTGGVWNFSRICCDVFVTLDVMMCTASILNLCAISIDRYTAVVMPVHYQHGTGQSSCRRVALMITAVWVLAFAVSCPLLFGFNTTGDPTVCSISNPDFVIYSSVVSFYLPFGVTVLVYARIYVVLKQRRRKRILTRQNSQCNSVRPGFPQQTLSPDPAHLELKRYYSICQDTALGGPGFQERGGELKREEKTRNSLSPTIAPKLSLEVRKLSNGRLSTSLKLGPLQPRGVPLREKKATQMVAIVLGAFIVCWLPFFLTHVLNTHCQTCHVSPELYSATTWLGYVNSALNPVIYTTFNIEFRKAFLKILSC
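Agonist mode: compounds and dopamine controls were applied to plated cells for 90 min at 37 degrees C after an overnight attachment at 1500 cells/well. Luminescent read-out followed 30 - 60 minutes at room temperature with DiscoveRx detection reagent.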
D1 antag – blocks dopamine activation of the human D1 receptor. P21728. HEK293 TREx D1 cells, calcium flux, dopamine EC80; active compounds read low. activity change, negative = inhibition, % at 10 µM. 3.2% of 360,000 active; in the data active means activity change below about -30%
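Using tetracycline-induced force-coupled D1 Hek293 cells and a calcium dye, signals were followed for 180 s after compound, then for 180 s after EC80 dopamine, to detect inhibitors.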
DRD3 antagonist – blocks the human D3 dopamine receptor | D3R cells, DiscoveRx beta-arrestin luminescence, antagonist mode; active compounds read low | max response, negative = inhibition, % | 2.5% of 360,000 active | AID 652054; in the data active means max response below about -50%; inconclusive means no clear call, values can overlap the other calls
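Cells plated overnight at 1500 cells/well, then exposed to library compounds with dopamine controls for 90 minutes at 37 degrees C. DiscoveRx reagent added for 30–60 minutes at room temperature; luminescence read, quantitative HTS format.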
D1 PAM – enhances dopamine response at the human D1 receptor; AID 504651; potentiation, % at 10 µM; HEK293 TREx D1 cells, calcium flux, dopamine EC20 potentiation; P21728; 0.036% of 360,000 active; in the data active means potentiation above about 30%
Chronic BCR inh – chronic active BCR signaling inhibition; 0.05% of 340,000 active; ABC-DLBCL IkBa-CBG/CBR reporter, luminescence ratio, 4 h; Potency, µM (highest dose often 46.1 µM), usual class: inhibitors; active means well fitted inhibition curve with a large enough effect in the signal ratio, with a control signal flat, not every such curve was filed as active; inconclusive means small, poorly fitted or top-dose-only effect, or effect the other way, or a change in a side signal; the % refers to the signal ratio
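Concentration-response series (up to 46 uM) were applied to TMD8 dual-reporter cells for 4 h at 37C with doxycycline. Green/red ratio, after filter-overlap correction, defined %Activity; red signal alone was normalised to basal cells and zero luminescence.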
Of the large screens only hits and unclear results are named; the others gave an inactive call. Only some compounds are listed: those with a hit (about 6% of all), similar ones and a draw of the others.

Clc1cccc(OCCOCCN2CCNCC2)c1Cl	DRD3 antagonist inconclusive (no result: D1 agonist, D1 antag, D1 PAM, Chronic BCR inh)
COc1ccc(OC)c(Nc2nc3ccccc3nc2-n2nc(C)cc2C)c1	none (no result: DRD3 antagonist, Chronic BCR inh)
O=C(OCc1ccc([N+](=O)[O-])cc1)C1CC(=O)N(CCc2ccccc2)C1 (stereo unspecified)	D1 antag -40
Cc1ccc2c(=O)[nH]c(Cc3ccccc3C(=O)O)nc2c1	D3 ag 39.9, Chronic BCR inh inconclusive
CSc1ccc(CN2CCC2(C)C(=O)NC2CCc3ccccc32)cc1 (stereo unspecified)	DRD3 antagonist -70 (no result: D1 agonist, D1 antag, D1 PAM, Chronic BCR inh)
O=C(NC(c1ccccc1)c1ccsc1)C1CCN(Cc2ccc(Cl)c(Cl)c2)CC1 (stereo unspecified)	DRD3 antagonist -61 (no result: D1 agonist, D1 antag, D1 PAM, Chronic BCR inh)
O=C(Nc1cccc2ncccc12)c1ccc([N+](=O)[O-])o1	D1 antag -39, Chronic BCR inh inconclusive
CC(C)(C)C(=O)Nc1ccc(-c2nc3ccccc3s2)cc1	none (no result: DRD3 antagonist, Chronic BCR inh)
O=C(CCS(=O)(=O)c1cccc2nonc12)N1CC(=O)N(CCc2ccccc2)C(=O)C1	D1 antag -91
C/C(=N\Nc1cc(C)nc(-c2ccccc2O)n1)c1ccccc1	Chronic BCR inh inconclusive
Cc1ccc(CNC(=O)CN2CCCN(Cc3ccc(F)cc3)S2(=O)=O)cc1	none (no result: DRD3 antagonist, Chronic BCR inh)
CCCN(C)C[C@H]1Oc2cc(C#Cc3ccc(F)cc3)ccc2S(=O)(=O)N([C@H](C)CO)C[C@@H]1C	none (no result: D1 agonist, D1 antag, D1 PAM, Chronic BCR inh)
COc1ccccc1N1CCN(C(=O)C2CCN(S(=O)(=O)c3cnc[nH]3)CC2)CC1	none (no result: DRD3 antagonist, Chronic BCR inh)
CC(=O)c1cc2ccc(O)cc2oc1=O	D1 agonist 38
CC(=O)Nc1cccc(NC(=O)COc2ccc3c(c2)CCC3)c1	Chronic BCR inh inconclusive
Cc1ccc(S(=O)(=O)c2cn(Cc3ccccc3)c3cc(N4CCCCC4)c(F)cc3c2=O)cc1	none (no result: DRD3 antagonist, Chronic BCR inh)
CC1CC(=O)Nc2ccccc2S1(=O)=O (stereo unspecified)	D1 antag -32 (no result: Chronic BCR inh)
c1ccc2c(c1)OCC(c1nnc3sc(-c4cnccn4)nn13)O2 (stereo unspecified)	D3 ag 30, Chronic BCR inh inconclusive
Cc1cccc(C)c1N1CCN(CCn2c(=S)[nH]c3ccccc3c2=O)CC1	DRD3 antagonist -69
O=C1c2ccccc2C(Nc2ccccc2F)N1c1cccnc1 (stereo unspecified)	D1 antag -35 (no result: D1 PAM)
O=C1NC(=O)[C@@H]2C3c4ccccc4C=CN3[C@H](C(=O)c3cccs3)[C@H]12 (stereo partly specified)	D1 antag -69.9, Chronic BCR inh inconclusive (no result: D3 ag, DRD3 antagonist)
O=C(O)Cn1cc(/C=C2/NC(=O)N(c3ccc(Cl)cc3)C2=O)c2ccccc21	Chronic BCR inh inconclusive
CCC(C)NC(=O)COC(=O)c1cc([N+](=O)[O-])ccc1Sc1nc(C)cs1 (stereo unspecified)	none
Cc1sc(NC(=O)c2ccc(Cl)s2)c(C(N)=O)c1C	Chronic BCR inh inconclusive
CCCN1C[C@H](CSC)C[C@@H]2c3cccc4[nH]cc(c34)C[C@H]21	D1 agonist 51, D3 ag 84, D1 antag -88
CC1(C)C=Cc2cc3ccc(=O)oc3cc2O1	none
Cn1c(CN2CCCC2)c(C#N)c2ccccc21	DRD3 antagonist -86.0
CN(C)S(=O)(=O)c1cccc(NC(=O)CSc2nnnn2-c2ccccc2)c1	D1 antag -41
COc1ccc(S(=O)(=O)N2CCC(C(=O)N[C@@H](C)C(=O)NCc3ccccn3)CC2)cc1	none (no result: D1 agonist, D1 antag, D1 PAM, Chronic BCR inh)
COc1cc(OC)c2c(=O)cc(-c3ccccc3)oc2c1	Chronic BCR inh inconclusive
Cc1c(-c2ccc(F)cc2)nc(N)c(C#N)c1-c1ccco1	D1 antag -33
Cc1cc2cc(C(c3nnnn3CC3CCCO3)N3CCCc4ccccc43)c(=O)[nH]c2cc1C (stereo unspecified)	DRD3 antagonist inconclusive
Cc1cccc(CS(=O)(=O)Cc2ccc(C(=O)NCc3cccs3)o2)c1	D3 ag 32.2
CCN1CCN(CCn2c(=S)[nH]c3ccccc3c2=O)CC1	DRD3 antagonist -62
COc1ccc(CCn2c(=O)c3cccnc3n(CC(=O)Nc3c(C)cccc3C)c2=O)cc1OC	none (no result: DRD3 antagonist, Chronic BCR inh)
O=C(NCc1nc2ccccc2[nH]1)c1c(F)cccc1F	none (no result: DRD3 antagonist, Chronic BCR inh)
O=C(N/N=C/c1ccc(-c2ccccc2)o1)c1ccccc1O	D1 antag -31.6, Chronic BCR inh inconclusive
COc1ccccc1NC1=NCC(=O)N1Cc1ccccc1	Chronic BCR inh inconclusive
